Test results from the supplement of paper PMC11417369.
± gives the standard deviation of the averaged measurements. Over roughly 25,000 sequences, “ln(normalized median fluorescence intensity)” has its median near 10; the highest 2% begin near 12. The sample holds the highest values, similar sequences and a random draw of the others, so the mix is not that of the screen.

test system: PfAP2-G AP2 domain (GST-tagged); assay: gcPBM binding intensity (ln(normalized median fluorescence intensity)); higher = stronger DNA binding
Method in brief: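 Binding intensity is defined as the maximum Masliner-normalised natural-log median intensity across replicate spots for either probe orientation. It was measured on an Agilent 4 × 180k array of primer-extended double-stranded 36-bp intergenic genomic probes and negative controls, to which GST-tagged P. falciparum DNA-binding domains made in E. coli were applied for 1 h in 1× PBS with 1% milk, 0.2 mg/ml BSA, 0.5% salmon testes DNA and 0.03% Triton X-100. Detection was by Alexa488 anti-GST antibody and scanning at 488 nm.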

Row | Sequence | gcPBM binding intensity (ln)
1 | GTTTTTTATAATTGTAGTACAAGAAGATATTTTTAT [XGTACX_site5443] | 11.5 ± 0.86
2 | AAAAAAAAAAAAATGTAATTTTTTAATTATTTATAT [GTGCAC_negctrl_site436] | 9.47 ± 0.11
3 | TATGTTCCGAAGGTTGTACACACATAGAAATATACA [CACACA_site9285] | 11.6 ± 0.8
4 | AATTAATGGGTACATACACACATATATACATACATA [CACACA_site742] | 11.4 ± 1
5 | GCTAGTTTTTTTTGGCGTACAGTACCGGTTTACTTT [XGTACX_site2606] | 11.6 ± 1
6 | ACAATATGCAAAAAGTGTACACATTCATTTATATAA [XGTACX_site1061] | 11.7 ± 0.86
7 | CCATGTCAAACATTTGCACACAAAAAAATAAAAATT [CACACA_site4546] | 10.2 ± 0.31
8 | AAAAAAAAATTAATATATAAAAGGATATATATATAT [GTGCAC_negctrl_site449] | 9.77 ± 0.46
9 | AATCATTTATGGAAAGCATGCTAAATTAGAGTATAC [TGCATGCA_site172] | 10.03 ± 0.064
10 | AAAAAAAAAAGACACACACACACACGGAGATATATA [CACACA_site6216] | 10.1 ± 0.22
11 | TACATAAACATTTATACACACATTATGTATACATAT [CACACA_site405] | 10.04 ± 0.035
12 | ATATAAACACTGAATGCATGCACATATATATATATA [TGCATGCA_site940] | 10.2 ± 0.26
13 | TGTAATAATTATTGCACGCACACAAAAACCTATAGA [CACACA_site2932] | 10.7 ± 0.4
14 | TACCTACACTTTTGGAGTACAATTAAAAAAAAAAAA [XGTACX_site1403] | 11.5 ± 1.1
15 | TAATTATTATTAATAGTACACACTATGGCATTTCAA [CACACA_site2488] | 11.1 ± 0.84
16 | TTTATTGAACGTACACATATATATATGTATATATTT [TGCATGCA_negctrl_site141] | 11.3 ± 0.88
17 | ACAAAATTTACAAAATGTACAAAATTTACAAAATAT [XGTACX_site3542] | 10.8 ± 0.49
18 | TAATTTACACCTACGTGTACACACAAAAATATGTTT [XGTACX_site1868] | 11.6 ± 0.95
19 | TATCCTAACTTTAGATGTACACAAATAAAAAAAAAA [XGTACX_site4491] | 11.7 ± 0.91
20 | GATATAAGGGTATGAAGTACATAAATATTTTATGCT [XGTACX_site1886] | 11.3 ± 0.88
21 | AAAAAAAAATCATATTGTACGTAAAAAAAAAAAAAA [XGTACX_site476] | 11.4 ± 1
22 | TATGTAACAAAAAAAAGTACACATATATATAGTGTA [XGTACX_site7772] | 11.6 ± 0.85

Row | Sequence | gcPBM binding intensity (ln)
23 | AAAATCTAGGTATTTATACACACTAATATAATATAC [CACACA_site8108] | 10.2 ± 0.28
24 | GAAACGTTTTTGAGTAGTACACACACAATAAGGATG [XGTACX_site6809] | 11.7 ± 1.1
25 | GGCATAAATATATGCACACACAAAAAAAAAAAAAAA [CACACA_site59] | 10 ± 0.65
26 | ATATATATATATATATGTACATATACACATGTGTGC [XGTACX_site168] | 11.2 ± 0.55
27 | ATTTTTTTTAATTTGTACAAATTTTGTTCACAATTT [CACACA_negctrl_site1301] | 10.8 ± 0.4
28 | TATTTATAAATTTACACACACACATGTGAACATAAA [CACACA_site1909] | 10.2 ± 0.14
29 | GAATTTCGATATATGTGTACGCATTTGTATTATAGG [XGTACX_site6332] | 11.7 ± 1.1
30 | ATATATTTTGATTGCACACAGAATTTAAATCATGAT [CACACA_site2343] | 10.1 ± 0.2
31 | AATAAATATAAAAATGCACACACACTAATAAAAAAA [CACACA_site8201] | 10.2 ± 0.13
32 | AATATAGATATAAAAAGTACATTATATATATATATA [XGTACX_site6899] | 11.3 ± 0.78
33 | GAAAACAAAATGGTAACACACAAATGTAAATAGTAT [CACACA_site2113] | 10.14 ± 0.064
34 | TATACAAAATAACTAGCACACATATGTATAAACATA [CACACA_site9236] | 10.2
35 | TAATTTAAAAATATAAATGTTTCACTTATATATTTT [TGCATGCA_negctrl_site399] | 9.41 ± 0.27
36 | AAAAAAAAAAAAAAAAGTACATATGCTCAAGAGATG [XGTACX_site3783] | 11.5 ± 0.82
37 | TAAGTATAAAAAAATAGTACAATTATGAAATATCGT [XGTACX_site2529] | 11.2 ± 0.71
38 | ATATATTATCAACTTACACACAGAAAAATATAATAA [CACACA_site293] | 9.975 ± 0.092
39 | AAAAAAAATGAAAGGTGTACACATACAAACATAGAA [XGTACX_site3517] | 11.7 ± 0.88
40 | TATATTACTTTGTGTTGTACGGAAATATATATATAT [XGTACX_site4309] | 11.3 ± 0.94
41 | TATACTTTATATATTTTGTATATATATTTTTTTTAT [TGCATGCA_negctrl_site530] | 9.645 ± 0.035
42 | TTCTTTTTTATTTATACATGCAATAAAAAATTGATT [TGCATGCA_site730] | 9.925 ± 0.064
43 | ATATGTTCCGAAGGTTGTACACACATAGAAATATAC [XGTACX_site8227] | 11.6 ± 1
44 | AACACCAAACAAAGGTGTACATATAGGAAAAAATCT [XGTACX_site1006] | 11.3 ± 0.81
